Source: PubChem (National Center for Advancing Translational Sciences (NCATS))
Hits are enriched below; roughly 3.1% of the tested compounds scored in any of these assays.
TR SRC2 fluor cs = Total Fluorescence Counterscreen for Inhibitors of the Interaction of Thyroid Hormone Receptor and Steroid Receptor Coregulator 2. TRb/SRC2 Texas Red total fluorescence interference. Potency, µM (titrated, usually from 106 µM), without a hit: at the top dose fluorescence change, negative = quenching. 0.29% of 280,000 active. AID 1479, 2009; active means well fitted curve in either direction with a large enough effect; inconclusive means small, poorly fitted or top-dose-only effect
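Flags fluorescent or light-absorbing compounds by total fluorescence, S + 2P, at 555 nm excitation and 632 nm emission. Mixture: 20 nM Texas Red SRC2 peptide, 0.6 uM human TRb LBD, 1 uM T3, 5% DMSO; compound exposure 5 h at ambient temperature.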
Tau ThT inhib = qHTS for Inhibitors of Tau Fibril Formation, Thioflavin T Binding | Microtubule-associated protein tau (Homo sapiens), P10636 | recombinant tau K18 P301L, heparin-induced fibrillization, ThT fluorescence | Potency, µM (highest dose often 57.4 µM), for inactives: at the highest dose activity, negative = inhibition, usual class: inhibitors | 2.1% of 270,000 active; further: nearly all actives have a fitted effect of over 55% in size
Target sequence (P10636 561-689 P618L limits assumed): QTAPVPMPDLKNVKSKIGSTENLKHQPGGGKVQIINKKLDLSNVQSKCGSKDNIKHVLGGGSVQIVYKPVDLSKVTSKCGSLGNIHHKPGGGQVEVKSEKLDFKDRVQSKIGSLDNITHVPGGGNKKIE
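Fibril formation assay: tau K18 P301L at 15 uM with trace Alexa 594 label, heparin inducer 20 uM, pH 7 sodium acetate buffer, 37 C for 6 hr; endpoint ThT signal.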
Tau fluor cs = Counterscreen qHTS for Inhibitors of Tau Fibril Formation, Fluorescence Polarization. 0.93% of 280,000 active. Potency, µM (top dose mostly 57.7 µM), inactives show top-dose activity change, negative = decrease. AID 1463, 2008. tau K18 P301L (four-repeat tau fragment) Alexa594 fluorescence, heparin fibrillization; further: nearly all actives have a fitted effect of over 55% in size
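Human K18 P301L tau (15 uM unlabeled plus 0.24 uM Alexa 594-labeled, final) in 100 mM sodium acetate pH 7 was mixed with compound and 20 uM heparin and incubated 6 hr at 37 C.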
Tau fibril FP = qHTS for Inhibitors of Tau Fibril Formation, Fluorescence Polarization. Microtubule-associated protein tau (Homo sapiens), P10636. K18 P301L tau heparin fibrillization, Alexa594 FP, 6 h. Potency, µM (top dose mostly 57.7 µM), inactives show top-dose activity, negative = inhibition, most hits filed as inhibitors. 0.39% of 280,000 active; further: nearly all actives have a fitted effect of over 55% in size
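Steps: dispense K18 P301L tau (15 uM plus 0.24 uM Alexa 594 tracer, final) in pH 7 sodium acetate; add compound; add heparin (20 uM final); incubate 6 hr, 37 C; add ThT (30 uM final); after 1 hr ambient, read FP.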
TRb-SRC2 inh = qHTS for Inhibitors of the Interaction of Thyroid Hormone Receptor and Steroid Receptor Coregulator 2; Thyroid hormone receptor beta (Homo sapiens), P10828; TRbeta-SRC2 peptide binding, fluorescence polarization; receptor liganded with 1 µM T3; Potency, µM (titrated, usually from 106 µM), inactives show at the highest dose activity change, negative = inhibition, hits mostly inhibitors; 0.065% of 280,000 active; AID 1469, 2008;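 further: plate controls were bound peptide for no effect and peptide without receptor for full effect; nearly all actives have a fitted effect of over 50% in size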
Target sequence (P10828 whole entry, looked up): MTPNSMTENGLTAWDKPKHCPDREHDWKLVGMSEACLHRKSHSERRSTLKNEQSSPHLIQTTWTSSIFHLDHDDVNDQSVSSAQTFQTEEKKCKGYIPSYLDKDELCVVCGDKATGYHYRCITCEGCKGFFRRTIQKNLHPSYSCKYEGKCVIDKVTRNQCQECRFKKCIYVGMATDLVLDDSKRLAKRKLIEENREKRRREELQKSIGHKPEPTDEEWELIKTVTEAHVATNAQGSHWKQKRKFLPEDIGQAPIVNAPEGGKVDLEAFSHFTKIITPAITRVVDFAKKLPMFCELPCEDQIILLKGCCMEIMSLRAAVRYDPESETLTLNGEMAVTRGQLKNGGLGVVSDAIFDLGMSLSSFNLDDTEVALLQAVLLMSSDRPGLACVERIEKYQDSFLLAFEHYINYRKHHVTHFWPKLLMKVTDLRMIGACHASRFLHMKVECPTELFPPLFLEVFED
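Each compound concentration gave % activity, normalized to unbound and bound Texas Red SRC2 controls, from polarization read after 5 hr ambient incubation with T3-loaded human TRb LBD.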
An asterisk follows results filed as active; ! = not active in a repeat; [ ] = another dose, or the depositor's remark. Unless noted, the call rests on the fitted dose curve; in most records, active means well fitted curve in the direction sought with a large enough effect; inconclusive means small, poorly fitted or top-dose-only effect, or another doubt; inactive means no such curve, though single readings can be large; an effect the other way counts as inactive or inconclusive. Unless noted, on the % scale 0 is the no-effect control and ±100 the full control effect; potency means the concentration at half of the fitted maximal effect.

For COc1ccc(/C=N/Nc2snc(SC)c2C#N)cc1OC the results were TR SRC2 fluor cs -11%, Tau ThT inhib 14µM*, Tau fluor cs 11µM*[quencher], Tau fibril FP inconclusive and TRb-SRC2 inh -1%.
For COc1ccccc1C1CCN(c2cc(O)ccc2[N+](=O)[O-])CC1 the results were TR SRC2 fluor cs -3%, Tau ThT inhib 20µM*, Tau fluor cs inconclusive, Tau fibril FP inconclusive and TRb-SRC2 inh -2%.
`O=C(Nc1ccccc1F)Nc1ccccc1F` gave TR SRC2 fluor cs 1%, Tau ThT inhib 1%, Tau fluor cs -4%, Tau fibril FP -2% and TRb-SRC2 inh -3%.
Screening O=C(N/N=C/c1c[nH]c2ccc(Br)cc12)c1ccc2c(c1)OCO2 returned TR SRC2 fluor cs -5%, Tau ThT inhib inconclusive, Tau fluor cs 18µM*[quencher], Tau fibril FP inconclusive and TRb-SRC2 inh 0%.
CC(O)C(NS(=O)(=O)c1ccc(Cl)cc1)C(=O)OCC(=O)c1c[nH]c2ccccc12 (stereo unspecified) was read as TR SRC2 fluor cs -2%, Tau ThT inhib 1%, Tau fluor cs -15%, Tau fibril FP -7% and TRb-SRC2 inh 4%.
C/C(CCN1CCc2nc(-c3ccccc3)c(-c3ccccc3)cc2C1)=N\O[C@@H](C)CN1CCCCc2nc(C)c(C)cc21 was read as TR SRC2 fluor cs 0%[11.2 µM], Tau ThT inhib -8%[11.5 µM], Tau fluor cs -1%[11.6 µM], Tau fibril FP -1%[11.6 µM] and TRb-SRC2 inh 2%[11.2 µM].
OC(CNc1ccccc1)COc1ccc(OCC(O)CNc2ccccc2)cc1 (stereo unspecified) was read as TR SRC2 fluor cs -2%, Tau ThT inhib 2.8µM*, Tau fluor cs 10µM*[quencher], Tau fibril FP 10% and TRb-SRC2 inh -15%.
`Cc1c(C(=O)N2c3ccccc3Sc3ccccc32)cccc1[N+](=O)[O-]` gave TR SRC2 fluor cs 1%, Tau ThT inhib -7%, Tau fluor cs -28%, Tau fibril FP -4% and TRb-SRC2 inh -24%.
Screening COc1cc(CN(C(=O)c2ccc(OC(C)C)cc2)C2CCS(=O)(=O)C2)cc(OC)c1OC (stereo unspecified) returned TR SRC2 fluor cs 1259µM*[quencher], Tau ThT inhib inconclusive, Tau fluor cs -30%, Tau fibril FP -5% and TRb-SRC2 inh -8%.
Screening C[C@H]1Cc2c(COc3ccccc3)nc3c(c2CO1)CN(C(=O)C1CCCCC1)CC3 returned TR SRC2 fluor cs -4%[11.2 µM], Tau ThT inhib -9%[11.5 µM], Tau fluor cs -13%[11.6 µM], Tau fibril FP -5%[11.6 µM] and TRb-SRC2 inh -2%[11.2 µM].
`Cc1ccccc1NC(=O)Cn1cc(S(=O)(=O)N2CCCC2)c(S(=O)(=O)N2CCCC2)c1` gave TR SRC2 fluor cs -2%, Tau ThT inhib -5%, Tau fluor cs -15%, Tau fibril FP -7% and TRb-SRC2 inh -1%.
Screening COC(=O)CCC(=O)OC1(C)C(=O)C=C2C=C3CCCN3C=C2C1=O (stereo unspecified) returned TR SRC2 fluor cs 0%[11.2 µM], Tau ThT inhib 10µM*!, Tau fluor cs -6%[11.6 µM], Tau fibril FP inconclusive and TRb-SRC2 inh 0%[11.2 µM].
For O=C(N/N=C/c1ccc(-c2ccccc2[N+](=O)[O-])o1)[C@H]1C[C@@H]1c1ccccc1 the results were TR SRC2 fluor cs 2%, Tau ThT inhib 4.5µM*, Tau fluor cs inconclusive, Tau fibril FP inconclusive and TRb-SRC2 inh 1%.
c1ccc(Nc2ncnc3[nH]ncc23)cc1 was read as TR SRC2 fluor cs -4%, Tau fluor cs -4%, Tau fibril FP 11% and TRb-SRC2 inh 0%.
For CC(C)Cc1ccc(C(C)C(=O)OCC(=O)c2c[nH]c3ccccc23)cc1 (stereo unspecified) the results were TR SRC2 fluor cs 2%, Tau ThT inhib -14%, Tau fluor cs inconclusive, Tau fibril FP 22µM* and TRb-SRC2 inh 0%.
Screening COc1cc(NC(=O)c2cc(S(=O)(=O)N3CCc4ccccc43)cn2C)cc(OC)c1OC returned TR SRC2 fluor cs 0%, Tau ThT inhib -4%, Tau fluor cs inconclusive, Tau fibril FP 14% and TRb-SRC2 inh -7%.
COc1ccccc1C1CCN(C(=O)c2cccs2)CC1 was read as TR SRC2 fluor cs -1%, Tau ThT inhib -18%, Tau fluor cs -14%, Tau fibril FP -2% and TRb-SRC2 inh -2%.
CCOc1ccc(NS(=O)(=O)c2ccc3[nH]cc(C(=O)NC4CCCC4)c(=O)c3c2)cc1 was read as TR SRC2 fluor cs 0%, Tau ThT inhib -1%, Tau fluor cs inconclusive, Tau fibril FP 25µM* and TRb-SRC2 inh -5%.
`CC(=O)O[C@H]1CC[C@]2(C)[C@H]3CC=C4[C@@H]5[C@@H](C)[C@H](C)CC[C@]5(C(=O)O)CC[C@@]4(C)[C@]3(C)CC[C@H]2C1(C)C` gave TR SRC2 fluor cs -2%, Tau ThT inhib -7%, Tau fluor cs 1%, Tau fibril FP 3% and TRb-SRC2 inh -2%.
For O=C(Nc1cccc(S(=O)(=O)N2CCOCC2)c1)c1cn(-c2ccccc2)nc1-c1ccc(F)cc1 the results were TR SRC2 fluor cs 2%, Tau ThT inhib -4%, Tau fluor cs -30%, Tau fibril FP inconclusive and TRb-SRC2 inh 3%.
For CN(C)c1ccc(/C=C2\SC(=O)N(CCc3nnc(N)s3)C2=O)cc1 the results were TR SRC2 fluor cs 8%, Tau ThT inhib inconclusive, Tau fluor cs -21%, Tau fibril FP 8% and TRb-SRC2 inh 7%.
`COc1cccc(CC(=O)Nc2ccc3nc(N4CCC(C)CC4)cc(C)c3c2)c1` gave TR SRC2 fluor cs -2%, Tau ThT inhib inconclusive, Tau fluor cs 14µM*[quencher], Tau fibril FP inconclusive and TRb-SRC2 inh -3%.
`Cn1c(N)c(C(=O)COC(=O)c2cc(-c3ccco3)nc3ccccc23)c(=O)n(Cc2ccccc2)c1=O` gave TR SRC2 fluor cs -3%, Tau ThT inhib 13µM*, Tau fluor cs inconclusive, Tau fibril FP inconclusive and TRb-SRC2 inh 6%.
Screening O=C(Nc1cccc(O)c1)c1ccc(Br)cc1 returned TR SRC2 fluor cs 0%, Tau ThT inhib -8%, Tau fluor cs -17%, Tau fibril FP 1% and TRb-SRC2 inh 10%.
For CSc1nsc(/C=C/Nc2ccc(F)cc2F)c1C#N the results were TR SRC2 fluor cs -1%, Tau ThT inhib 14µM*, Tau fluor cs inconclusive, Tau fibril FP -11% and TRb-SRC2 inh 5%.
Screening CCOC(=O)/C(C#N)=C1/C=CN(Cc2ccccc2)C=N1 returned TR SRC2 fluor cs -2%, Tau ThT inhib 1%, Tau fluor cs 1%, Tau fibril FP 2% and TRb-SRC2 inh 1%.
`CC1=C(C)/C(=N\OC(=O)/C=C/c2ccccc2)C=CC1=O` gave TR SRC2 fluor cs -5%, Tau ThT inhib 13µM*, Tau fluor cs -21%, Tau fibril FP inconclusive and TRb-SRC2 inh -2%.
